Measured values taken from PubChem BioAssay AID1347416 (National Center for Advancing Translational Sciences (NCATS), 2020).
Screen size: about 4,100 compounds; about 1,600 (39%) were called active. Inconclusive results (about 25%) are left out. The call rests on the fitted dose curve; in most records, active means well fitted inhibition curve with a large enough effect; inconclusive means small, poorly fitted or top-dose-only effect; inactive means no such curve, though single readings can be large or run the other way. This is one part of the list. A call without a number means that no potency is given here.

Experiment: qHTS Validation assay for Inhibitors of Plasmodium falciparum Dd2 growth in vitro; further: nearly all actives have a fitted effect of over 70% in size
Details: P. falciparum Dd2 in RBCs, SYBR Green growth, 72 h; series mostly up to 28.7 µM
Outline: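 P. falciparum Dd2-infected red blood cells (2.5% hematocrit, 0.3% parasitemia) grown 72 h at 37 °C under 5% O2 with compounds in a titration, 29 uM to 0.5 nM final. Growth read as SYBR Green-1 fluorescence after ~16 h lysis; artesunate 300 nM as positive control.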
Potency means the concentration at half of the fitted maximal effect.

| Structure (SMILES) | Potency |
| --- | --- |
| Cc1ccc(NC(=O)c2c(NC(=O)c3ccco3)sc3c2CCC(C(C)(C)C)C3)c(C)c1 (configuration not stated) | inactive |
| Cc1c(O)c(CN(C)C)cc2c1oc(=O)c1ccccc12 | 4.22 µM (active) |
| CCN1CCN(c2ccc(Nc3ccnc4ccccc34)cc2)CC1 | 1.06 µM (active) |
| CCOC(=O)c1c(CN(C)C)n(-c2ccc(C)cc2)c2cc(Br)c(O)cc12 | 4.22 µM (active) |
| CNC(=O)c1[nH]nc2c1CCc1cc(OC)ccc1-2 | inactive |
| CCOC(=O)c1c(S(=O)(=O)N2CCC(C(=O)Nc3ccc(F)cc3F)CC2)c(C)n(C)c1C | inactive |
| Cc1ccc(C(=O)NCc2nnc3c(-c4nc(C(C)C)no4)cccn23)cc1 | inactive |
| O=c1[nH]c(N2CCOCC2)nc2c1CCN(Cc1cc(F)c(F)cc1F)CC2 | 15 µM (active) |
| CCn1cc(CN2CCCC23CCN(c2cc(C)nc4ccccc24)CC3)c(C)n1 | 4.22 µM (active) |
| COc1ccccc1N1CCN(C(=O)CNS(=O)(=O)c2ccc(Br)s2)CC1 | inactive |
| c1ccc(-c2nc(-c3ccncc3)no2)c(OC2CCN(C3CCCC3)C2)c1 (configuration not stated) | 15 µM (active) |
| COCC(=O)Nc1ccc2c(c1)OCC(=O)N2Cc1ccc(C)cc1 | inactive |
| COc1cccc(CN2CCC3(C2)NC(=O)c2ccccc2CO3)c1 (configuration not stated) | inactive |
| CN1Cc2ccc(Nc3ccccc3)nc2C(C)(C(=O)NCc2ccc3c(c2)OCO3)C1 (configuration not stated) | 13.7 µM (active) |
| CCCc1nn2c(=O)cc(COC(=O)c3cccc(NC(=O)COc4ccccc4C)c3)nc2s1 | 13.3 µM (active) |
| CCCCN(CC)CCNC(=O)c1cc2c(-c3ccc(Cl)cc3)nn(C)c2s1 | 0.668 µM (active) |
| CCC(C)(C)n1nnnc1C(c1cc2cccc(C)c2[nH]c1=O)N1CCN(C(=O)c2ccco2)CC1 (configuration not stated) | 6.68 µM (active) |
| CNS(=O)(=O)c1cn(CC(=O)N2CCN(c3ccc(C(C)=O)cc3)CC2)cc1S(=O)(=O)NC | inactive |
| O=C(c1cccs1)N1CCC(O)(c2ccccc2)[C@H](N2CCCC2)C1 (some centres not stated) | 9.44 µM (active) |
| Cc1ccc([S+](=O)([O-])NC2CCCN(c3nc4ncccc4o3)C2)cc1 (configuration not stated) | inactive |
| O=C(c1ccccc1)N1CCC(N(Cc2cccnc2)C2CCOCC2)CC1 | inactive |

| Structure (SMILES) | Potency |
| --- | --- |
| CC(C)c1ccc(OCC(=O)NC2CCCC2)cc1 | inactive |
| COc1ccc(Nc2cc(C)nc(NCc3ccccc3)n2)cc1 | 13.3 µM (active) |
| Nc1nonc1-n1nnc(C(=O)N/N=C/c2ccc(Cl)cc2)c1-c1ccc2c(c1)OCO2 | 0.376 µM (active) |
| CCN1c2cc(C(=O)Nc3cc(C)cc(C)c3)ccc2C(=O)N2CCCC21 (configuration not stated) | inactive |
| CCc1cccc(NC(=O)C(Cc2ccccc2)NS(=O)(=O)c2ccc3c(c2)oc(=O)n3C)c1 (configuration not stated) | inactive |
| CCn1cc(CN2CCCC(c3nc(C(C)C)no3)CCNC(=O)CC2)cn1 (configuration not stated) | inactive |
| CCc1noc(-c2cccn3c(CNC(=O)c4cccc(N(C)C)c4)nnc23)n1 | inactive |
| COc1cccc(-c2noc(CCCc3nc(-c4cccnn4)no3)n2)c1 | inactive |
| CCc1ccc(S(=O)(=O)N2CCC(n3cnnc3CC)CC2)cc1 | inactive |
| CCOC(=O)c1cc(C)n(CC2CCC(C(=O)Nc3cccc(Cl)c3)CC2)c1C (configuration not stated) | 8.41 µM (active) |
| CCCC(C)N1CC2(CCN(C(=O)Cn3nc(C)cc3C)CC2)OC1=O (configuration not stated) | inactive |
| CCOC(=O)c1c(C)[nH]c(C(=O)CSc2nnc(C3CC3)n2N)c1C | 1.5 µM (active) |
| Cc1ccccc1NC(=O)c1c(NC(=O)c2cccs2)sc2c1CCC(C)C2 (configuration not stated) | inactive |
| O=C(Nc1ccc2c(N3CCOCC3)ncnc2c1)c1cccc(Cl)c1 | 4.73 µM (active) |
| CCOC(=O)N1CCc2c(sc3c2c(=O)n(Cc2ccccc2)c(=O)n3Cc2ccccc2Cl)C1 | 4.73 µM (active) |
| CCC(C)(C)n1nnnc1C(c1ccccc1OC)N1CCN(C(=O)c2ccco2)CC1 (configuration not stated) | 15 µM (active) |
| Cc1c(Cl)cccc1Nc1nn2c(=O)c3ccc(C(=O)NCCc4ccccc4)cc3nc2s1 | 7.5 µM (active) |
| Cc1cc(C)c2nc(N3CCC(C(=O)N4CCCC4)CC3)sc2c1 | inactive |
| Cc1ccc(C2Cn3nnc(-c4noc(-c5n[nH]c6c5CCCC6)n4)c3CO2)cc1 (configuration not stated) | 13.3 µM (active) |
| Cc1ccc(-c2nnc3ccc(-c4ccoc4)nn23)nc1 | inactive |
| CCOC(=O)c1ccc(Nc2nc(N)c3cc(OC)c(OC)cc3n2)cc1 | 1.88 µM (active) |

| Structure (SMILES) | Potency |
| --- | --- |
| CN1C(=O)CS(=O)(=O)C12CCN(C(=O)c1cc(F)ccc1Cl)CC2 | inactive |
| c1cc(Nc2ncnc3sc4c(c23)CCC4)ccn1 | inactive |
| CCOc1ccccc1NC(=O)N1CCC([C@@H]2[C@H](OC)C(=O)N2C(C)C)CC1 | inactive |
| O=C(C1CC1)N1CCC(c2nc(C3CCOCC3)no2)CC1 | inactive |
| O=C(NC1CCN(c2cc(-c3cccs3)[nH]n2)C1)c1cccs1 (configuration not stated) | inactive |
| COc1ccc(NC(=O)c2nnn3c2CN(Cc2cccc(Cl)c2)C(=O)CC3)c(C)c1 | 2.17 µM (active) |
| COc1cccc(NC(=O)CN(C)C(=O)c2ccc(-c3ccc(Cl)cc3)o2)c1 | 4.22 µM (active) |
| CCOc1ccc(CN2CC[C@@](C)(O)[C@H](N3CCCC3)C2)cc1 | inactive |
| O=C1CCN(Cc2ccc(F)cc2F)CCCC(c2nc(-c3cnccn3)no2)CCN1 (configuration not stated) | inactive |
| Clc1ccc(Cn2ncc3c(N4CCOCC4)ncnc32)cc1 | inactive |
| CCOc1ccc(C(C)NC(=S)NC2CCCCC2)cc1OCC (configuration not stated) | 0.211 µM (active) |
| CC1(CCCCN2CCOCC2)COc2ccc(C(=O)Nc3ccc4[nH]ccc4c3)cc2N1 (configuration not stated) | inactive |
| O=C([C@@H]1C[C@H](Oc2cccnc2)CN1C(=O)NCCc1ccccc1)N1CCOCC1 | inactive |
| Oc1cc(Nc2ccccc2)cc2cccnc12 | 6.68 µM (active) |
| O=C(NCC12CCC=C1N(CC1CC1)C(=O)CC2)Nc1cccc(F)c1 (configuration not stated) | inactive |
| Oc1ccccc1CN[C@H]1[C@H](O)[C@@H](N2CCC(Cc3ccccc3)CC2)[C@@H]2OC[C@H]1O2 | 3.44 µM (active) |
| Nc1cc2ccncc2c2ccccc12 | 0.266 µM (active) |
| CCCN(CCC)c1nc(-c2ccccn2)nc2ccccc12 | 5.31 µM (active) |
| O=c1[nH]c(C2CCCN(Cc3ccccn3)C2)nn1-c1ccc(Cl)cc1 (configuration not stated) | 2.37 µM (active) |
| c1ccc(CNc2nc(-c3ccccn3)nc3ccccc23)cc1 | 5.31 µM (active) |
